# In the antibiotic and cytotoxicity screens of Wong et al. (2023):
# The campaign covered roughly 39,000 compounds. About 3,300 (8.5%) were called active. The entries come from a sample that favours actives as a whole.
# Tested on: HepG2
# Test: cytotoxicity call (relative viability < 0.9)
# Conditions: 10 µM
row,SMILES,cytotoxicity call
1,C[C@H](CO)N1C[C@H](C)[C@@H](CN(C)C(=O)Nc2ccc(F)cc2)Oc2ccc(NS(C)(=O)=O)cc2C1=O,inactive
2,CO[C@@H]1CN(C)C(=O)c2cc(NC(=O)C3CC3)ccc2OC[C@H](C)N(C(=O)Cc2ccccn2)C[C@H]1C,inactive
3,COCCNC(=O)C[C@@H]1CC[C@H]2[C@@H](COC[C@@H](O)CN2S(=O)(=O)c2ccccc2C)O1,inactive
4,CC(C)NC(=O)N(C)C[C@H]1Oc2ccc(NC(=O)Nc3ccc4c(c3)OCO4)cc2C(=O)N([C@@H](C)CO)C[C@H]1C,inactive
5,NCc1c[nH]nc1-c1ccccc1,inactive
6,C[C@@H]1CN([C@H](C)CO)C(=O)Cc2cc(NS(=O)(=O)c3ccc(F)cc3)ccc2O[C@H]1CN(C)S(=O)(=O)c1ccccc1,inactive
7,NC(=O)[C@H]1C[C@@H]2C=C[C@H]1C2,inactive
8,C[C@@H]1CN([C@@H](C)CO)C(=O)c2cccc(NC(=O)c3nc4ccccc4s3)c2O[C@H]1CN(C)Cc1ccc(-c2ccccc2)cc1,inactive
9,C[C@@H]1CCCCO[C@H](CN(C)Cc2ccc3c(c2)OCO3)[C@H](C)CN([C@H](C)CO)C(=O)c2cc(NC(=O)C3CCCCC3)ccc2O1,active
10,C[C@H]1CN([C@@H](C)CO)C(=O)c2cccc(NS(=O)(=O)c3cn(C)cn3)c2O[C@H]1CN(C)CC1CCCCC1,inactive
11,COc1ccc(S(=O)(=O)N(C)C[C@H]2OCCCC[C@@H](C)Oc3ccc(NS(=O)(=O)c4cn(C)cn4)cc3C(=O)N([C@H](C)CO)C[C@H]2C)cc1,active
12,COCC(=O)N1[C@@H]2c3ccc(C4=CCCCC4)c(=O)n3C[C@@H]2[C@@H](CO)[C@@H]1C(=O)N1CCOCC1,inactive
13,COC(=O)[C@@H](N)Cc1ccc(O)c(O)c1,inactive
14,C[C@@H]1CN([C@H](C)CO)C(=O)CCCn2cc(nn2)CO[C@H]1CN(C)C(=O)Nc1cccc(C(F)(F)F)c1,inactive
15,COc1ccc(CN(C)C[C@@H]2OCCCC[C@H](C)Oc3ccc(NC(=O)Nc4cccc5ccccc45)cc3C(=O)N([C@@H](C)CO)C[C@@H]2C)cc1,inactive
16,COc1cccc(-c2ccc3c(c2)O[C@H](CN(C)Cc2cncnc2)[C@@H](C)CN([C@@H](C)CO)S3(=O)=O)c1,inactive
17,C[C@@H]1CCCCO[C@H](CN(C)Cc2ccccc2)[C@@H](C)CN([C@@H](C)CO)C(=O)c2cc(NC(=O)Nc3ccc(F)cc3)ccc2O1,inactive
18,COc1ccc(S(=O)(=O)Nc2ccc3c(c2)C(=O)N([C@H](C)CO)C[C@H](C)[C@@H](CN(C)Cc2ccc(Oc4ccccc4)cc2)O3)cc1,active
19,COc1ccc(NC(=O)Nc2ccc3c(c2)C(=O)N([C@H](C)CO)C[C@@H](C)[C@H](CN(C)Cc2ccc(C(F)(F)F)cc2)OCCCC[C@H](C)O3)cc1,inactive
20,C[C@H](CO)N1C[C@H](C)[C@@H](CN(C)CC2CCCCC2)Oc2ccc(NC(=O)Nc3ccc(C(F)(F)F)cc3)cc2C1=O,inactive
21,COc1ccc(NC(=O)Nc2ccc3c(c2)CC(=O)N([C@@H](C)CO)C[C@@H](C)[C@H](CN(C)C(=O)Nc2cccc4ccccc24)O3)cc1,inactive
22,C[C@H](CO)N1C[C@H](C)[C@H](CN(C)C(=O)Nc2ccc(N3CCCCC3)cc2)OCc2cnnn2CCCC1=O,inactive
23,C[C@@H]1CN([C@H](C)CO)C(=O)c2cc(NC(=O)Nc3cccc4ccccc34)ccc2O[C@@H](C)CCCCO[C@H]1CN(C)S(=O)(=O)c1ccccc1,inactive

row,SMILES,cytotoxicity call
1,N=C(N)Nc1nc(=O)c2ccccc2[nH]1,inactive
2,CNC(=O)c1ccc(Nc2ncc(C(F)(F)F)c(NCc3nccnc3N(C)S(C)(=O)=O)n2)cc1,active
3,O=C(CCCCCNC(=O)OCc1ccc(CO[C@H]2C[C@@H](c3ccccc3)C=C(C(=O)N3CCN(Cc4ccccc4)CC3)O2)cc1)NO,inactive
4,CN1C(=O)c2cc(NC(=O)c3cccs3)ccc2OC[C@H]2O[C@@H](CC(=O)NCCN3CCCCC3)CC[C@@H]21,inactive
5,C[C@@H]1CN([C@H](C)CO)C(=O)c2c(c3ccccc3n2C)-c2ccccc2CO[C@H]1CN(C)Cc1ccccc1C(F)(F)F,active
6,COc1ccc(S(=O)(=O)N(C)C[C@@H]2Oc3ccc(NC(=O)Nc4cc(Cl)cc(Cl)c4)cc3CC(=O)N([C@@H](C)CO)C[C@@H]2C)cc1Cl,active
7,CN(C)CCCN1c2ccccc2CCc2ccccc21.Cl,active
8,COc1cccc(S(=O)(=O)Nc2ccc3c(c2)[C@@H]2C[C@@H](CC(=O)NCCc4ccccc4)O[C@@H](CO)[C@@H]2O3)c1,inactive
9,Cc1ccc(S(=O)(=O)Nc2cccc3c2O[C@@H](CN(C)Cc2ccc(-c4ccccc4)cc2)[C@@H](C)CN([C@H](C)CO)C3=O)cc1,active
10,Fc1ccc(-c2nc3c4ccccc4c4ccccc4c3[nH]2)cc1,active
11,C[C@H]1CN([C@@H](C)CO)C(=O)c2cc(C#Cc3cccnc3)cnc2O[C@H]1CN(C)S(=O)(=O)c1ccccc1F,inactive
12,C[C@H]1CN([C@@H](C)CO)C(=O)c2cccc(NC(=O)Nc3cccc4ccccc34)c2O[C@@H]1CN(C)S(=O)(=O)c1ccc(Cl)cc1,inactive
13,C[C@H](CO)N1C[C@H](C)[C@@H](CN(C)Cc2ccc(-c3ccccc3)cc2)Oc2ccc(NC(=O)Nc3ccc(C(F)(F)F)cc3)cc2C1=O,inactive
14,N#CCNC(=O)CN1C(=O)c2ccccc2C1=O,inactive
15,C[C@H](CO)N1C[C@H](C)[C@@H](CN(C)C(=O)Cc2cccnc2)Oc2ncc(C#Cc3ccccc3F)cc2C1=O,inactive
16,C[C@@H]1CN([C@@H](C)CO)C(=O)CCCn2cc(nn2)CO[C@H]1CN(C)S(=O)(=O)c1cccc(C#N)c1,inactive
17,C[C@H]1CN([C@@H](C)CO)C(=O)c2cccc(NS(=O)(=O)c3ccc(Cl)cc3)c2O[C@@H]1CN(C)C(=O)Nc1cccc2ccccc12,inactive
18,C[C@H](CO)N1C[C@H](C)[C@H](CN(C)S(=O)(=O)c2cn(C)cn2)Oc2ncc(C#CCN(C)C)cc2C1=O,inactive
19,COc1ccc(S(=O)(=O)Nc2ccc3c(c2)C(=O)N([C@@H](C)CO)C[C@H](C)[C@H](CN(C)S(=O)(=O)c2ccc(Cl)cc2)OCCCC[C@H](C)O3)cc1,inactive
20,CCOP(=O)(CC(=O)O[C@H]1[C@@H]2OC(=O)[C@@H](Cc3ccc4ccccc4c3)C/C=C\C[C@H](Cc3ccc4ccccc4c3)C(=O)O[C@H]2[C@@H](OC)O[C@@H]1COC(=O)NCCCCCC(=O)NO)OCC,inactive
21,C[C@@H]1CN([C@H](C)CO)C(=O)CCCn2nncc2CO[C@@H]1CN(C)C(=O)Nc1ccc2c(c1)OCCO2,inactive
22,C[C@@H]1CCCCO[C@H](CN(C)C(=O)CCC(F)(F)F)[C@@H](C)CN([C@H](C)CO)C(=O)c2cc(NC(=O)CCC(F)(F)F)ccc2O1,inactive
23,COc1ccc(S(=O)(=O)N(C)C[C@H]2OCCCC[C@H](C)Oc3ccc(NC(=O)Nc4ccc(F)cc4)cc3C(=O)N([C@@H](C)CO)C[C@H]2C)cc1,inactive

row,SMILES,cytotoxicity call
1,Cc1ccc(S(=O)(=O)N[C@H]2CC[C@@H](CC(=O)NCc3ccc(Cl)c(Cl)c3)O[C@H]2CO)cc1,inactive
2,Cc1noc(C)c1S(=O)(=O)Nc1ccc2c(c1)CC(=O)N([C@@H](C)CO)C[C@H](C)[C@H](CN(C)S(=O)(=O)c1ccc(F)cc1)O2,inactive
3,COCC(=O)N(C)C[C@H]1Oc2cc(-c3ccc(C#N)cc3)ccc2S(=O)(=O)N([C@H](C)CO)C[C@H]1C,inactive
4,Cn1c(=O)c2c(nc(S(C)(=O)=O)n2C)n(C)c1=O,active
5,COc1ccc(CN(C)C[C@H]2Oc3ccc(NC(=O)Nc4ccc(C(F)(F)F)cc4)cc3C(=O)N([C@@H](C)CO)C[C@H]2C)cc1,active
6,C[C@H](CO)N1C[C@H](C)[C@H](CN(C)Cc2ccncc2)Oc2ccc(NS(=O)(=O)c3ccc(F)cc3)cc2CC1=O,inactive
7,C[C@H](CO)N1C[C@H](C)[C@H](CN(C)Cc2ccncc2)Oc2ccc(NC(=O)c3ccncc3)cc2C1=O,inactive
8,C[C@H](CO)N1C[C@H](C)[C@@H](CN(C)S(=O)(=O)c2cccs2)OCCCC[C@H](C)Oc2ccc(NS(=O)(=O)c3ccc(Cl)cc3)cc2C1=O,active
9,C[C@H](CO)N1C[C@H](C)[C@@H](CN(C)C(=O)Nc2ccc3c(c2)OCO3)Oc2ccc(NC(=O)C3CC3)cc2CC1=O,inactive
10,COc1ccc2c3c([nH]c2c1)[C@@H](CO)N(C[C@]13CCN(CC1)Cc1ccc(cc1)F)C(=O)Nc1ccc(cc1)F,active
11,COc1cc(OC)cc(C(=O)OCCCN2CCN(CCCOC(=O)c3cc(OC)cc(OC)c3)CC2)c1,inactive
12,C[C@H]1CN([C@@H](C)CO)C(=O)c2cccc(NC(=O)c3cnccn3)c2O[C@H]1CN(C)Cc1ccccc1,inactive
13,C[C@H](CO)N1C[C@H](C)[C@H](CN(C)S(=O)(=O)c2cccs2)Oc2ccc(NS(=O)(=O)c3ccc(F)cc3)cc2CC1=O,inactive
14,C[C@@H]1CCCCO[C@H](CN(C)Cc2ccc(Cl)c(Cl)c2)[C@@H](C)CN([C@@H](C)CO)C(=O)c2cc(NC(=O)Cc3ccccc3)ccc2O1,inactive
15,C[C@@H]1CN([C@@H](C)CO)C(=O)c2cc(-c3cncnc3)cnc2O[C@H]1CN(C)C(=O)Nc1ccc2c(c1)OCO2,inactive
16,COc1ccc(NC(=O)N(C)C[C@@H]2Oc3ncc(Br)cc3C(=O)N([C@H](C)CO)C[C@@H]2C)cc1,inactive
17,COC(=O)/C=C/C(=O)OC,inactive
18,CC(C)NC(=O)N(C)C[C@@H]1OCCCC[C@@H](C)Oc2ccc(NC(=O)C3CCCCC3)cc2C(=O)N([C@H](C)CO)C[C@H]1C,inactive
19,C[C@@H]1CN([C@H](C)CO)C(=O)c2cc(NC(=O)C3CCCCC3)ccc2O[C@@H](C)CCCCO[C@H]1CN(C)C(=O)C1CCCCC1,inactive
20,Cc1cc(=O)[n+]2cccc(O)c2[nH]1,inactive
21,C[C@@H]1CN([C@@H](C)CO)C(=O)c2cc(NC(=O)Cc3ccccc3)ccc2O[C@@H]1CN(C)S(C)(=O)=O,inactive
22,CCS(=O)(=O)N1Cc2cc(C(=O)NCCOC)nc(-c3cccc(-c4ccncc4)c3)c2[C@H]1CCO,inactive
23,COc1ccc2c3c([nH]c2c1)[C@@H](CO)N(C[C@]13CCN(CC1)CC1CCCC1)C(=O)Nc1cccc(c1)F,active
